Assay results as given in PubChem BioAssay (NCI).
This is part of a sample that, as a whole, favours compounds with a hit. Of some 79,000 tested, about 15% had one in any assay. Calls of active or inactive are those of the source. Cut-off read from the data, not from the text of the source: active = growth inhibition above about 70%; inactive = the rest.

Tests used:
[1] = NCI Yeast Anticancer Drug Screen. Data for the rad52 strain (AID 147);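 note: 0% = growth of vehicle-treated control cultures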; settings: S. cerevisiae rad52 mutant growth inhibition, stronger effect = higher value
Method in brief: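 Genetically altered yeast (DNA damage repair defect) treated with compound; inhibition calculated relative to vehicle.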

[2] = NCI Yeast Anticancer Drug Screen. Data for the wt1 strain (AID 149);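 note: 0% = growth of vehicle-treated wt1 cultures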; settings: S. cerevisiae wt1 strain (SPY 50644) growth inhibition, stronger effect = higher value
Method in brief: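 Each compound is tested on wt1 yeast and the loss of growth versus vehicle gives the inhibition value.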

[3] = NCI Yeast Anticancer Drug Screen. Data for the rad50EPP+ strain (AID 151);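 note: 0% = growth of vehicle-treated control cultures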; settings: S. cerevisiae rad50 mutant strain, stronger effect = higher value
Method in brief: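 Strain rad50EPP+; compound exposure; % growth inhibition vs vehicle.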

[4] = NCI Yeast Anticancer Drug Screen. Data for the mgt1 strain (AID 153); settings: S. cerevisiae mgt1 mutant growth inhibition, stronger effect = higher value
Method in brief: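 Read-out: yeast growth inhibition vs vehicle control. Strain mgt1, drawn from a panel altered in DNA damage repair or cell cycle control.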

[5] = NCI Yeast Anticancer Drug Screen. Data for the rad50 strain (AID 155);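 note: 0% = growth of vehicle-only cultures of the same strain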; settings: S. cerevisiae rad50 strain growth inhibition, stronger effect = higher value
Method in brief: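 Vehicle-treated cultures provide the reference for the growth inhibition reported for compound-exposed, repair-deficient yeast.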

[6] = NCI Yeast Anticancer Drug Screen. Data for the mec2-1 strain (AID 157); settings: S. cerevisiae mec2-1 strain, stronger effect = higher value
Method in brief: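 Cells of the genetically defined mec2-1 yeast strain are incubated with test compound. Inhibition of growth is calculated against vehicle-treated controls.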

[7] = NCI Yeast Anticancer Drug Screen. Data for the rad14 strain (AID 159);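 note: 0% = growth of vehicle-treated control cultures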; settings: S. cerevisiae rad14 strain growth inhibition, stronger effect = higher value
Method in brief: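 Inhibition of growth is reported for a repair-deficient yeast mutant following compound treatment, calculated relative to cultures that received vehicle.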

[8] = NCI Yeast Anticancer Drug Screen. Data for the sgs1 mgt1 strain (AID 161);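 note: 0% = growth of cultures given vehicle only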; settings: S. cerevisiae sgs1 mgt1 strain, stronger effect = higher value
Method in brief: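 Inhibition of yeast growth, normalised to vehicle-treated controls, is reported for a strain bearing genetic alterations in DNA damage repair.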

[9] = NCI Yeast Anticancer Drug Screen. Data for the CLN2oe strain (AID 163);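 note: 0% = growth of vehicle-only control cultures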; settings: S. cerevisiae CLN2oe strain, stronger effect = higher value
Method in brief: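 Strain altered in cell-cycle control, incubated with compound; growth compared to solvent-treated controls.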

[10] = NCI Yeast Anticancer Drug Screen. Data for the cln2 rad14 strain (AID 165);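 note: 0% = growth equal to vehicle treated cultures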; settings: S. cerevisiae cln2 rad14 strain, stronger effect = higher value
Method in brief: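 The screen exposed genetically defined yeast (cln2 rad14) to test compounds and scored growth inhibition relative to vehicle-treated controls.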

[11] = NCI Yeast Anticancer Drug Screen. Data for the bub3 strain (AID 167); settings: S. cerevisiae bub3 mutant strain, stronger effect = higher value
Method in brief: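 Mutant yeast screening strain plus compound; vehicle-treated cultures serve as the 0% inhibition reference.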

[12] = NCI Yeast Anticancer Drug Screen. Data for the wt2 strain (AID 169); settings: S. cerevisiae wt2 strain growth inhibition, stronger effect = higher value
Method in brief: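 Steps: yeast strain treated with compound; growth recorded; inhibition calculated relative to cultures given vehicle alone.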

[13] = NCI Yeast Anticancer Drug Screen. Data for the mlh1 strain (AID 171);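 note: 0% = growth of vehicle-treated control cultures of the same strain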; settings: S. cerevisiae mlh1 strain growth inhibition, stronger effect = higher value
Method in brief: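 Yeast screen: mutant strain plus compound, growth scored against vehicle control wells.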

[14] = NCI Yeast Anticancer Drug Screen. Data for the sgs1 strain (AID 173);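 note: 0% = growth of vehicle-only control cultures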; settings: S. cerevisiae sgs1 mutant, stronger effect = higher value
Method in brief: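 Inhibition of yeast growth served as the measure. The mutant strain was treated with each compound, and growth was normalised to cultures receiving vehicle alone.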

[15] = NCI Yeast Anticancer Drug Screen. Data for the mlh1 rad18 strain (AID 175); settings: S. cerevisiae mlh1 rad18 strain growth inhibition, stronger effect = higher value
Method in brief: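 Compound-treated yeast growth, normalised to vehicle controls. Strain bears defined DNA repair mutations.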

[16] = NCI Yeast Anticancer Drug Screen. Data for the rad18 strain (AID 177); settings: S. cerevisiae rad18 mutant growth inhibition, stronger effect = higher value
Method in brief: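 Inhibition values reflect reduced yeast growth compared with vehicle-treated controls, using a strain engineered with a DNA damage repair defect.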

[17] = at 5.0 µM (retest, dose inferred, filed as 0.5)
[18] = at 50.0 µM (retest, dose inferred, filed as 5.0)

Measured: growth inhibition

COc1ccc2c(c1)C(=O)c1ccccc1C2
inactive: [1]; at 1.2 µM 3% | [1]; at 3.7 µM 9% | [1]; at 11.0 µM 20% | [1]; at 33.0 µM 35% | [1]; at 100.0 µM 34% | [2]; at 1.2 µM 2% | [2]; at 3.7 µM 1% | [2]; at 11.0 µM 5% | [2]; at 33.0 µM 6% | [2]; at 100.0 µM 4% | [3]; at 1.2 µM 3% | [3]; at 3.7 µM 10% | [3]; at 11.0 µM 24% | [3]; at 33.0 µM 42% | [3]; at 100.0 µM 46% | [4]; at 1.2 µM -4% | [4]; at 3.7 µM 2% | [4]; at 11.0 µM 5% | [4]; at 33.0 µM 7% | [4]; at 100.0 µM 10% | [5]; at 1.2 µM 3% | [5]; at 3.7 µM 18% | [5]; [17] -23% | [5]; at 11.0 µM 31% | [5]; at 33.0 µM 48% | [5]; [18] 30% | [5]; at 50.0 µM 7% | [5]; at 100.0 µM 35% | [6]; at 1.2 µM -1% | [6]; at 3.7 µM 5% | [6]; [17] -4% | [6]; at 11.0 µM -1% | [6]; at 33.0 µM 6% | [6]; [18] 23% | [6]; at 50.0 µM 24.4% | [6]; at 100.0 µM 6% | [7]; at 1.2 µM 1% | [7]; at 3.7 µM 6% | [7]; at 11.0 µM 8% | [7]; at 33.0 µM 6% | [7]; at 100.0 µM 7% | [8]; [17] 19% | [8]; [18] 0% | [8]; at 50.0 µM -5.05% | [9]; at 1.2 µM -3% | [9]; at 3.7 µM -1% | [9]; at 11.0 µM 0% | [9]; at 33.0 µM 9% | [9]; at 100.0 µM 4% | [10]; [17] -18% | [10]; [18] 4% | [10]; at 50.0 µM -19.8% | [11]; at 1.2 µM 42% | [11]; at 3.7 µM 67% | [11]; [17] 65% | [12]; at 1.2 µM -1% | [12]; at 3.7 µM 3% | [12]; at 11.0 µM 6% | [12]; at 33.0 µM 7% | [12]; at 100.0 µM 7% | [13]; at 1.2 µM 1% | [13]; at 3.7 µM -1% | [13]; at 11.0 µM 4% | [13]; at 33.0 µM 11% | [13]; at 100.0 µM 28% | [14]; at 1.2 µM -3% | [14]; at 3.7 µM -4% | [14]; at 11.0 µM 0% | [14]; at 33.0 µM 0% | [14]; at 100.0 µM 1% | [15]; [17] 2% | [15]; [18] 31% | [15]; at 50.0 µM 15.6% | [16]; at 1.2 µM -2% | [16]; at 3.7 µM -1% | [16]; at 11.0 µM 6% | [16]; at 33.0 µM 7% | [16]; at 100.0 µM -6%
active: [11]; at 11.0 µM 74% | [11]; at 33.0 µM 82% | [11]; [18] 85% | [11]; at 50.0 µM 75% | [11]; at 100.0 µM 80%
